Data from the supplement of paper PMC10849652.
Targets with a hit are over-represented here; the source holds about 8,800 in all. About 0.5% of all pairs of compound and target were hits. Unmarked numbers belong to inactive results.

Tests used:
Assay in all cases: log2 fold change, soluble protein after heating vs DMSO (PISA); higher = thermal stabilisation; K562 lysate, 10 uM; active = over 0.2 and 3.5 SD of the protein, either way, in both replicates (recomputed)
[1] = compound: CS(=O)(=O)CCNCc1ccc(-c2ccc3ncnc(Nc4ccc(OCc5cccc(F)c5)c(Cl)c4)c3c2)o1 [lapatinib]
Procedure, shortened: (§1)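 K562 pellets were dounce-homogenised in PBS pH 7.4 with 1 mM MgCl2, and the crude extract at 1 mg/mL protein was treated with 10 μM compound for 30 min. Aliquots were heated for 3 min across 48°C-58°C, pooled, and brought to 0.5% NP-40 at 4°C; soluble protein was the supernatant after 21,000xg for 90 min. Soluble protein was quantified by TMTpro 16plex LC-MS/MS with channel sums equalised, and reported as log2 fold change in thermal stability against DMSO controls, with values from duplicates.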

[2] = compound: CS(=O)(=O)N1CCN(Cc2cc3nc(-c4cccc5[nH]ncc45)nc(N4CCOCC4)c3s2)CC1 [pictilisib]
Procedure, shortened: as §1

[3] = compound: C[C@@H](Oc1cc(-c2cnn(C3CCNCC3)c2)cnc1N)c1c(Cl)ccc(F)c1Cl [crizotinib]
Procedure, shortened: as §1

[4] = compound: C[C@H](C1=CC=C(C=C1)C(=O)NC2=C3C=CNC3=NC=C2)N
Procedure, shortened: as §1

[5] = compound: C[C@H](Nc1ncnc2nc[nH]c12)c1cc2cccc(Cl)c2c(=O)n1-c1ccccc1 [duvelisib]
Procedure, shortened: as §1

[6] = compound: Cc1cc(Nc2cc(CN3CCOCC3)c3nc(C)c(Cc4ccc(Cl)cc4F)n3n2)n[nH]1 [gandotinib]
Procedure, shortened: as §1

[7] = compound: Cc1cc(Nc2cc(N3CCN(C)CC3)nc(Sc3ccc(NC(=O)C4CC4)cc3)n2)n[nH]1 [tozasertib]
Procedure, shortened: as §1

[8] = compound: Cc1ccc(-n2nc(C(C)(C)C)cc2NC(=O)Nc2ccc(OCCN3CCOCC3)c3ccccc23)cc1 [doramapimod]
Procedure, shortened: as §1

[9] = compound: Cc1ccc(NC(=O)c2ccc(CN3CC[C@H](N(C)C)C3)c(C(F)(F)F)c2)cc1Nc1nccc(-c2cncnc2)n1 [bafetinib]
Procedure, shortened: as §1

[10] = compound: Cc1cccc(CC(=O)N2CCc3c2ccc(-c2cn(C)c4ncnc(N)c24)c3F)n1
Procedure, shortened: as §1

[11] = compound: Cc1cn(-c2cc(NC(=O)c3ccc(C)c(Nc4nccc(-c5cccnc5)n4)c3)cc(C(F)(F)F)c2)cn1 [nilotinib]
Procedure, shortened: as §1

[12] = compound: Cc1nc(Nc2n[nH]c3c2CN(C(=O)N[C@H](CN(C)C)c2ccccc2)C3(C)C)c2sccc2n1
Procedure, shortened: as §1

[13] = compound: Cc1nc(Nc2ncc(C(=O)Nc3c(C)cccc3Cl)s2)cc(N2CCN(CCO)CC2)n1 [dasatinib]
Procedure, shortened: as §1

[14] = compound: Cc1ncc(-c2ccnc(Nc3ccc(S(C)(=O)=O)cc3)n2)n1C(C)C
Procedure, shortened: as §1

[15] = compound: Cn1cc(-c2ccc3c(c2)CCN3C(=O)Cc2cccc(C(F)(F)F)c2)c2c(N)ncnc21
Procedure, shortened: as §1

[16] = compound: Cn1cc(CNCC2CCN(c3ncc(C(=O)NO)cn3)CC2)c2ccccc21 [quisinostat]
Procedure, shortened: as §1

[17] = compound: Cn1cncc1[C@@](N)(c1ccc(Cl)cc1)c1ccc2c(c1)c(-c1cccc(Cl)c1)cc(=O)n2C [tipifarnib]
Procedure, shortened: as §1

[18] = compound: NC(=O)Nc1cc(-c2cccc(F)c2)sc1C(=O)N[C@H]1CCCNC1
Procedure, shortened: as §1

[19] = compound: NC(=O)c1cnc(N[C@@H]2CCCC[C@@H]2N)nc1Nc1cccc(-n2nccn2)c1
Procedure, shortened: as §1

[20] = compound: NC1(c2ccc(-c3nc4ccn5c(=O)[nH]nc5c4cc3-c3ccccc3)cc2)CCC1
Procedure, shortened: as §1

Sequence of UniProt B2RUZ4 (B2RUZ4 whole entry, looked up): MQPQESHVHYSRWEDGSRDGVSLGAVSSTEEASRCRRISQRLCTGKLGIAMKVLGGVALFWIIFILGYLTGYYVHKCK
Sequence of UniProt Q9UNE7 (Q9UNE7 whole entry, looked up): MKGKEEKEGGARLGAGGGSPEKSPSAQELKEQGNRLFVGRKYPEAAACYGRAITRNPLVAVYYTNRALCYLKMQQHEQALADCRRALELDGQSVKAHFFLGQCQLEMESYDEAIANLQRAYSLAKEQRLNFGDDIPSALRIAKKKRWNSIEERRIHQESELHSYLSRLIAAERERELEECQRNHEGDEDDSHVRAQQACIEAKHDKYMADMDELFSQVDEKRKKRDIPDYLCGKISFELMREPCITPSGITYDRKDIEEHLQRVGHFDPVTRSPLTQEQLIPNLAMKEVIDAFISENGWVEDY
Sequence of UniProt Q6NXT6 (Q6NXT6 whole entry, looked up): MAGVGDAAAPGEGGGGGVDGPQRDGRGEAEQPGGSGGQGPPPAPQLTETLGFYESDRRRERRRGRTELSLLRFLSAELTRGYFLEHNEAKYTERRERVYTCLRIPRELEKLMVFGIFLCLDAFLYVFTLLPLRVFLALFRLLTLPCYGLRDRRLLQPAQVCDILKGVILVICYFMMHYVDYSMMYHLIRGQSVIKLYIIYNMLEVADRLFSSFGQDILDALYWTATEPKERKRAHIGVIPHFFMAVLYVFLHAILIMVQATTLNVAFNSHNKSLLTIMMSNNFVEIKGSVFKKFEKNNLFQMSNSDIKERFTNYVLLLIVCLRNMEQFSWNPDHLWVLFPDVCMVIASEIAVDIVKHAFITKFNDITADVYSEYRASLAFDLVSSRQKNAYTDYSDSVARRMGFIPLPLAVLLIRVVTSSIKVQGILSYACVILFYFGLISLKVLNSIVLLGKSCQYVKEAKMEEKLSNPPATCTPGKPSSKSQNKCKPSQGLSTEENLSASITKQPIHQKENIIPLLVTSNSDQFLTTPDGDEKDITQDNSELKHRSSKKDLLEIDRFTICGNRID
Sequence of UniProt Q8NB90 (Q8NB90 whole entry, looked up): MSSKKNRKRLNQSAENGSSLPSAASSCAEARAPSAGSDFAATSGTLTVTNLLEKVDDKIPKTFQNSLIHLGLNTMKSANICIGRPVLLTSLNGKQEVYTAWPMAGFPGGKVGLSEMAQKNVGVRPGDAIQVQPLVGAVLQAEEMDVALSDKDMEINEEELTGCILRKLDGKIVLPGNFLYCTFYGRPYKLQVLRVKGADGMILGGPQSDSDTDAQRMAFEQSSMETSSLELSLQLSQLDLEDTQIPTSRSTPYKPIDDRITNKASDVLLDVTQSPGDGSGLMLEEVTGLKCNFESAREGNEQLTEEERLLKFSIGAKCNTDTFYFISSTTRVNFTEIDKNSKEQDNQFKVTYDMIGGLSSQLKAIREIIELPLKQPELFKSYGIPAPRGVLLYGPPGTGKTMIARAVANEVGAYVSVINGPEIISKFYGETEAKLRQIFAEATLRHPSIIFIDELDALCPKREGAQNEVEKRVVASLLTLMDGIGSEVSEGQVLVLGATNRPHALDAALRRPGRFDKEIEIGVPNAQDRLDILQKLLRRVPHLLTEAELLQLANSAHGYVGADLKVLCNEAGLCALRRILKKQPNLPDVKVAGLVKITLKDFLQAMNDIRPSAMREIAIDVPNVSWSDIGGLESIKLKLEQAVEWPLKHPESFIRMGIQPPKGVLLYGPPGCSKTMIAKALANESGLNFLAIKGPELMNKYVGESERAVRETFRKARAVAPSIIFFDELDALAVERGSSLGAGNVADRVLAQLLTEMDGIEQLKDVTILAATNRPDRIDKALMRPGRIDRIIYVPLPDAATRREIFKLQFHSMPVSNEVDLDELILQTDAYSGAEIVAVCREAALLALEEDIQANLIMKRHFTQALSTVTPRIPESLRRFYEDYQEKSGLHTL
Sequence of UniProt P31947 (P31947 whole entry, looked up): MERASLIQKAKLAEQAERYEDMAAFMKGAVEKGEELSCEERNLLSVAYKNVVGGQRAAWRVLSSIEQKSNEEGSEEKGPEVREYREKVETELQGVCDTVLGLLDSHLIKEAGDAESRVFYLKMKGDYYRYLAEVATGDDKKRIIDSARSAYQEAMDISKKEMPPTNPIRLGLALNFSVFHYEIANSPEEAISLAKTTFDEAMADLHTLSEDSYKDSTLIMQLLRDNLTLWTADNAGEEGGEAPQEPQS
Sequence of UniProt O60504 (O60504 whole entry, looked up): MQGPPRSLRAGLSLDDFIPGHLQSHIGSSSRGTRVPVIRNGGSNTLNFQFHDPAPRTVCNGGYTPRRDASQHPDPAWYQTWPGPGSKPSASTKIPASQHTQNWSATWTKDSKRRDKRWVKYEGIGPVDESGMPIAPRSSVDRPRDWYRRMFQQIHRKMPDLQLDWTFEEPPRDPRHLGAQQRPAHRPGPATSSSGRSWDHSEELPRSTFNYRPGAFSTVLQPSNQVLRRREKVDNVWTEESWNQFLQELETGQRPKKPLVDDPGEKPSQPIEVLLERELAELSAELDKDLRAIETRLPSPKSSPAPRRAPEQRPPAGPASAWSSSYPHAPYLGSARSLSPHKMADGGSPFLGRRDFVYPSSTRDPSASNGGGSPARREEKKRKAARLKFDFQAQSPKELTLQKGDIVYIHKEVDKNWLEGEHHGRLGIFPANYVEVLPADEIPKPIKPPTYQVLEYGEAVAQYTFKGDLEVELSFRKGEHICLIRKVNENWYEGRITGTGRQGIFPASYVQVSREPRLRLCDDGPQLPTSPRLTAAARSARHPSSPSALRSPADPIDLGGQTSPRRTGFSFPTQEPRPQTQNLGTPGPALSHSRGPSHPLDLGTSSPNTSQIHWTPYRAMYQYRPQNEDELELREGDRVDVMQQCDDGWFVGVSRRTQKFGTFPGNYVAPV
Sequence of UniProt Q8WU79 (Q8WU79 whole entry, looked up): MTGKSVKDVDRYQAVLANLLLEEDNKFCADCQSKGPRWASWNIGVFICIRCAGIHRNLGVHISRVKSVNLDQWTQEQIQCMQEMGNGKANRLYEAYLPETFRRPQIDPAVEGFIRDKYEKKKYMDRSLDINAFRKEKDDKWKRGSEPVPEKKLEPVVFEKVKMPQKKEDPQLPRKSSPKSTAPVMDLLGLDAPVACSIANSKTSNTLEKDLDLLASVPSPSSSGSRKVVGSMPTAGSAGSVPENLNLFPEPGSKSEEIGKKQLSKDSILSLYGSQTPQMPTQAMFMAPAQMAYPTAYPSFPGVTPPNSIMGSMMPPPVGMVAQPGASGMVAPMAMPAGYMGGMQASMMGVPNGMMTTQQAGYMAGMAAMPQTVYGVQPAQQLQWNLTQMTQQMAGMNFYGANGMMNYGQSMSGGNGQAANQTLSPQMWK
Sequence of UniProt Q9P289 (Q9P289 whole entry, looked up): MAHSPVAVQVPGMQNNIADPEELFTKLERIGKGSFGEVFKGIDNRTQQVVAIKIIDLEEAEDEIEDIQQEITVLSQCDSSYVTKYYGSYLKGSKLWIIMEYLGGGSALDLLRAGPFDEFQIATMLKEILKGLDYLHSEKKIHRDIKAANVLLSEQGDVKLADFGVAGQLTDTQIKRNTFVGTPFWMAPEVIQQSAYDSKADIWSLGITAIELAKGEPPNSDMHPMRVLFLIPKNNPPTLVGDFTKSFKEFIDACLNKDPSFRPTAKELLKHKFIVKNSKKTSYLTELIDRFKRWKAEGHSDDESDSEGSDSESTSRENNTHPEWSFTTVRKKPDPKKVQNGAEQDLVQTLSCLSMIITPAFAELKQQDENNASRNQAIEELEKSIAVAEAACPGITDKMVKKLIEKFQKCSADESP
Sequence of UniProt Q9HBR0 (Q9HBR0 whole entry, looked up): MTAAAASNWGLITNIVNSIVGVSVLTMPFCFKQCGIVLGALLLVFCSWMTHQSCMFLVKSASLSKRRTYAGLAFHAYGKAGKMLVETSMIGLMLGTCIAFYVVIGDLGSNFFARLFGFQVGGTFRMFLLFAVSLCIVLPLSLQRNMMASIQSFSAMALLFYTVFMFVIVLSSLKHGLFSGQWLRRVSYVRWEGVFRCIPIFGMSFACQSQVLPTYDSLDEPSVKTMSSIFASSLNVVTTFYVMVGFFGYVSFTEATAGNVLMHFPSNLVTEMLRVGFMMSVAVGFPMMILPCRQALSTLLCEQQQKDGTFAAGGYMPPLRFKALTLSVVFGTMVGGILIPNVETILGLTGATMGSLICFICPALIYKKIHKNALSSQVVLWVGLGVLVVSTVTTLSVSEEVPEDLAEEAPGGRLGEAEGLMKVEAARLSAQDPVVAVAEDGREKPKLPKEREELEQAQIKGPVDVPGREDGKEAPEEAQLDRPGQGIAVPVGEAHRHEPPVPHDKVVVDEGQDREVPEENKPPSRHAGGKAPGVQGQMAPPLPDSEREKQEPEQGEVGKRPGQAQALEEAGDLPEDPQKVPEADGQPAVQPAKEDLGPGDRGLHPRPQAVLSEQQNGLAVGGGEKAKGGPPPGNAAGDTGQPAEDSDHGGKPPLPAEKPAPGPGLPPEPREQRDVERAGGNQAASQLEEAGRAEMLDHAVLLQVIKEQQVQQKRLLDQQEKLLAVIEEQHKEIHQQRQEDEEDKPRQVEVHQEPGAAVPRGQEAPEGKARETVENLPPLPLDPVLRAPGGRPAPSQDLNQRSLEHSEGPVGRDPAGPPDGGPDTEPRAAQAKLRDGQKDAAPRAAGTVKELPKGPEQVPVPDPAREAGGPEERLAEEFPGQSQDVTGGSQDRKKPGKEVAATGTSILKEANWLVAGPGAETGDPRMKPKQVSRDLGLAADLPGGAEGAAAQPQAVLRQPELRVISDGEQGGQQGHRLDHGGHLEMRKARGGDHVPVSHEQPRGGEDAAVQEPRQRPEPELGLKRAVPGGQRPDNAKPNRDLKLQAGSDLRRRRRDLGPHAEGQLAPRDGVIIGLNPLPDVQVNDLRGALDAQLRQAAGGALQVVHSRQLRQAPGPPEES
Sequence of UniProt P62318 (P62318 whole entry, looked up): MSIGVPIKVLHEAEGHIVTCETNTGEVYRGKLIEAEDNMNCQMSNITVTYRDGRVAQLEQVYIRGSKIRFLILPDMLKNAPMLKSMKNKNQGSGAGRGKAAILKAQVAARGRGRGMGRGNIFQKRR

Row | Target | log2 fold change [1] | log2 fold change [2] | log2 fold change [3] | log2 fold change [4] | log2 fold change [5] | log2 fold change [6] | log2 fold change [7] | log2 fold change [8] | log2 fold change [9] | log2 fold change [10] | log2 fold change [11] | log2 fold change [12] | log2 fold change [13] | log2 fold change [14] | log2 fold change [15] | log2 fold change [16] | log2 fold change [17] | log2 fold change [18] | log2 fold change [19] | log2 fold change [20]
1 | SLC20A1 (UniProt Q8WUM9) | -0.002 | -0.065 | -0.009 | 0.016 | 0.038 | -0.016 | -0.006 | 0.042 | -0.075 | -0.013 | -0.021 | -0.001 | -0.023 | -0.03 | 0.007 | -0.048 | -0.007 | -0.034 | 0.05 | -0.099
2 | SLC38A10 (UniProt Q9HBR0) | 0.006 | -0.069 | 0.009 | -0.136 | 0.018 | 0.068 | -0.061 | -0.087 | -0.044 | 0.091 | 0.072 | -0.073 | -0.009 | 0.05 | -0.031 | -0.013 | 0.047 | -0.039 | 0.01 | 0.023
3 | STUB1 (UniProt Q9UNE7) | -0.01 | -0.012 | -0.035 | 0.004 | -0.01 | -0.073 | -0.006 | 0.019 | -0.054 | 0.05 | 0.031 | -0.027 | -0.037 | 0.027 | 0.004 | -0.06 | -0.011 | 0.053 | 0.015 | 0.004
4 | SFN (UniProt P31947) | 0.018 | 0.117 | 0.055 | 0.347 (active) | -0.029 | -0.043 | 0.006 | 0.019 | 0.047 | -0.117 | -0.036 | -0.007 | 0.088 | -0.007 | 0.008 | 0.077 | 0.052 | -0.048 | -0.023 | 0.035
5 | SMAP2 (UniProt Q8WU79) | -0.017 | -0.164 | 0.102 | 0.031 | -0.008 | -0.008 | 0.054 | -0.019 | 0.051 | -0.032 | -0.058 | 0.026 | -0.013 | 0.037 | 0.06 | 0.072 | -0.038 | 0.076 | 0.026 | 0.022
6 | TAPT1 (UniProt Q6NXT6) | -0.007 | 0.025 | -0.044 | -0.196 | 0.012 | 0.057 | 0.031 | 0.024 | 0.01 | 0.093 | 0.009 | 0.012 | 0.013 | 0.03 | -0.118 | -0.053 | 0.017 | -0.032 | 0.011 | -0.001
7 | SNRPD3 (UniProt P62318) | -0.027 | -0.06 | 0.008 | -0.233 (active) | 0.052 | 0.102 | 0.028 | 0.014 | 0.069 | 0.11 | 0.028 | -0.006 | 0.016 | -0.034 | 0.009 | -0.002 | -0.002 | 0.029 | 0.004 | 0.001
8 | SPATA5 (UniProt Q8NB90) | -0.017 | -0.009 | -0.046 | -0.027 | -0.015 | -0.13 | 0.02 | -0.017 | -0.05 | 0.034 | 0.001 | 0.006 | -0.052 | -0.002 | 0.011 | -0.023 | -0.002 | 0.03 | 0.001 | -0.064
9 | SMIM1 (UniProt B2RUZ4) | 0.098 | -0.028 | -0.106 | 0.121 | – | 0.106 | -0.019 | 0.034 | -0.021 | 0.011 | 0.056 | 0.05 | – | 0.195 | – | 0.168 | 0.039 | -0.055 | -0.188 | -0.418 (active)
10 | SMC2 (UniProt O95347) | -0.019 | 0.013 | -0.028 | 0.121 | -0.009 | -0.177 | 0.014 | 0.037 | -0.02 | -0.059 | -0.017 | -0.005 | -0.036 | 0.007 | 0.025 | -0.023 | 0.024 | 0.034 | 0.017 | -0.003
11 | SORBS3 (UniProt O60504) | 0.072 | 0.007 | -0.002 | 0.006 | -0.127 | 0.024 | -0.012 | -0.019 | -0.032 | 0.025 | – | – | 0.005 | – | -0.019 | -0.088 | – | 0.022 | 0.036 | -0.019
12 | STK26 (UniProt Q9P289) | -0.011 | 0.024 | 0.007 | -0.003 | 0.005 | 0.061 | 0.005 | -0.036 | -0.015 | -0.004 | -0.033 | 0.25 (active) | 0.102 | 0.044 | 0.029 | -0.035 | -0.013 | 0.104 | 0.002 | -0.008
